About 83,000 compounds went through this panel and 20% of them were active in at least one assay; those are over-represented in the sample as a whole.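 Assay: single dose, 48 h. Readout: percent growth (0 = no net growth; negative = cell death). Active: <10.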 Active and inactive are the calls of the source.
Experiments:
Test in all cases: NCI-60 one-dose screen, 48 h (100 = growth as untreated, 0 = no growth, -100 = all killed)
Conditions in all cases: 10 µM unless noted
NCI-H23 lung = test system: NCI-H23 lung
NCI-H226 lung = test system: NCI-H226 lung
NCI-H322M lung = test system: NCI-H322M lung
HOP-62 NSCLC = test system: HOP-62 NSCLC
NCI-H460 lung = test system: NCI-H460 lung
HOP-92 NSCLC = test system: HOP-92 NSCLC
NCI-H522 lung = test system: NCI-H522 lung
A549/ATCC NSCLC = test system: A549/ATCC NSCLC
786-0 renal = test system: 786-0 renal
COLO 205 colon = test system: COLO 205 colon

Measured: growth

CN(C)/C(N)=N/N=C(\c1ccccc1)c1ccccn1
inactive: NCI-H23 lung 95.7% | NCI-H226 lung 97.3% | NCI-H322M lung 83.1% | HOP-62 NSCLC 110% | NCI-H460 lung 101% | HOP-92 NSCLC 87.2% | NCI-H522 lung 95.5% | A549/ATCC NSCLC 107% | 786-0 renal 99.9% | COLO 205 colon 106%

CN(C)CCCn1c2c(c3cnccc3c1=O)C(=O)c1ccccc1-2
inactive: A549/ATCC NSCLC 11.3%
active: NCI-H23 lung -10.7% | NCI-H226 lung -13.8% | NCI-H322M lung -7.53% | HOP-62 NSCLC -1.96% | NCI-H460 lung -27.2% | HOP-92 NSCLC -9.59% | NCI-H522 lung -28.2% | 786-0 renal -4.55% | COLO 205 colon -25%

COc1cc(Cc2cc(-c3ccccc3)nn(Cc3ccccc3)c2=O)cc(OC)c1OC
inactive: NCI-H23 lung 37.4% | NCI-H226 lung 46.2% | NCI-H322M lung 78.5% | HOP-62 NSCLC 66.1% | NCI-H460 lung 37.3% | HOP-92 NSCLC 51.1% | NCI-H522 lung 28.4% | A549/ATCC NSCLC 19.9% | 786-0 renal 49.9% | COLO 205 colon 15.5%

O=C(O)CC(C(=O)O)/C(=C\c1ccccc1)c1ccccc1 (stereo not given)
inactive: NCI-H23 lung 105% | NCI-H226 lung 86.4% | NCI-H322M lung 116% | HOP-62 NSCLC 89.3% | NCI-H460 lung 106% | HOP-92 NSCLC 93.3% | NCI-H522 lung 128% | A549/ATCC NSCLC 99.5% | 786-0 renal 114% | COLO 205 colon 99.5%

CNC(=O)Nc1ccc(-c2ccc3ncnc(Nc4cccc(Cl)c4)c3c2)cc1
active: NCI-H322M lung 7.46% | NCI-H522 lung -1.3%
inactive: NCI-H23 lung 62.9% | NCI-H226 lung 68.4% | HOP-62 NSCLC 71.4% | NCI-H460 lung 77.4% | HOP-92 NSCLC 37.8% | A549/ATCC NSCLC 41.8% | 786-0 renal 71.4% | COLO 205 colon 66.3%

CCCCCCCCn1ccc2cc(NC(=O)CN=[N+]=[N-])ccc21
inactive: NCI-H23 lung 102% | NCI-H226 lung 95.4% | NCI-H322M lung 102% | HOP-62 NSCLC 114% | NCI-H460 lung 107% | HOP-92 NSCLC 111% | NCI-H522 lung 88.3% | A549/ATCC NSCLC 100% | 786-0 renal 94.1% | COLO 205 colon 118%

CCOC(=O)c1cnn(CC(C)O)c1NC(=O)NCc1ccccc1C(F)(F)F (stereo not given)
inactive: NCI-H23 lung 98.8% | NCI-H226 lung 104% | NCI-H322M lung 97.5% | HOP-62 NSCLC 102% | NCI-H460 lung 109% | HOP-92 NSCLC 84.5% | NCI-H522 lung 60.8% | A549/ATCC NSCLC 82.1% | 786-0 renal 93.8% | COLO 205 colon 112%

O=C(C1=Cc2cc3ccccc3n2Cc2cnnn21)c1ccc(F)cc1
inactive: NCI-H23 lung 98.9% | NCI-H226 lung 98.8% | NCI-H322M lung 99.1% | HOP-62 NSCLC 109% | NCI-H460 lung 106% | HOP-92 NSCLC 102% | NCI-H522 lung 91.3% | A549/ATCC NSCLC 96.3% | 786-0 renal 99.1% | COLO 205 colon 117%

CC(C)(Sc1cc(C(C)(C)C)c(O)c(C(C)(C)C)c1)Sc1cc(C(C)(C)C)c(OC(=O)CCC(=O)O)c(C(C)(C)C)c1
inactive: NCI-H23 lung 40% | NCI-H226 lung 67.4% | NCI-H322M lung 56.4% | HOP-62 NSCLC 44.7% | NCI-H460 lung 28.9% | HOP-92 NSCLC 35.8% | NCI-H522 lung 36.9% | A549/ATCC NSCLC 28.6% | 786-0 renal 44.7% | COLO 205 colon 55%

O=C1CCCC1[n+]1ccccc1 (stereo not given)
inactive: NCI-H23 lung 108% | NCI-H226 lung 105% | NCI-H322M lung 93.6% | HOP-62 NSCLC 80.8% | NCI-H460 lung 111% | HOP-92 NSCLC 97.4% | NCI-H522 lung 62.1% | A549/ATCC NSCLC 72.3% | 786-0 renal 82.2% | COLO 205 colon 86.1%

C/C(=C(\c1ccc(OCCN2CCCCCC2)cc1)c1ccc(OC(=O)c2ccccc2)cc1)c1ccc(Cl)cc1
inactive: NCI-H23 lung 46.7% | NCI-H226 lung 87.5% | NCI-H322M lung 71.7% | HOP-62 NSCLC 71.7% | HOP-92 NSCLC 56.2% | NCI-H522 lung 51% | A549/ATCC NSCLC 39.1% | 786-0 renal 21.8%
active: NCI-H460 lung 3.62% | COLO 205 colon 4.38%

N#Cc1c(-c2ccc(Br)cc2)nc2c(N=Nc3ccc(S(N)(=O)=O)cc3)c(N)nn2c1N
inactive: NCI-H23 lung 63.7% | NCI-H226 lung 66.2% | NCI-H322M lung 74.7% | HOP-62 NSCLC 52.2% | NCI-H460 lung 37.1% | HOP-92 NSCLC 31.5% | NCI-H522 lung 38.6% | A549/ATCC NSCLC 68.4% | 786-0 renal 69.9% | COLO 205 colon 25.5%

COC(=O)/C(CCC=C(C)C)=C1\[C@@H](OC(C)=O)C[C@@]2(C)[C@H]1C/C(=N/O)[C@H]1[C@@]3(C)CC/C(=N\O)[C@@H](C)[C@@H]3CC[C@@]12C
active: NCI-H522 lung -57.1%
inactive: NCI-H23 lung 99.5% | NCI-H226 lung 96.8% | NCI-H322M lung 109% | HOP-62 NSCLC 105% | NCI-H460 lung 105% | HOP-92 NSCLC 95.4% | A549/ATCC NSCLC 94% | 786-0 renal 96.3% | COLO 205 colon 106%

Cc1ccc(S(=O)(=O)OC[C@]23CCC(C)(C)C[C@H]2C2=CC[C@@H]4[C@@]5(C)CCCNC(C)(C)[C@@H]5CC[C@@]4(C)[C@]2(C)CC3)cc1
inactive: NCI-H23 lung 73.7% | NCI-H226 lung 81.8% | NCI-H322M lung 79.7% | HOP-62 NSCLC 78.1% | HOP-92 NSCLC 41.8% | NCI-H522 lung 62% | A549/ATCC NSCLC 34.6% | 786-0 renal 34.7%
active: NCI-H460 lung -60.2% | COLO 205 colon -66.5%

Cc1cc(O)cc(-c2nn(C)cc2-c2cc(N3CCOCC3)nc(-c3cccnc3)n2)c1
active: HOP-92 NSCLC 6.01%
inactive: NCI-H23 lung 56.1% | NCI-H226 lung 36.7% | NCI-H322M lung 59.7% | HOP-62 NSCLC 49.3% | NCI-H460 lung 12.4% | NCI-H522 lung 13.1% | A549/ATCC NSCLC 39.3% | 786-0 renal 18.2% | COLO 205 colon 16.3%

Cn1c(C#N)ccc1-c1ccc(F)c(NC(=O)c2ccc(F)cc2)c1
inactive: NCI-H23 lung 80.6% | NCI-H226 lung 105% | NCI-H322M lung 97.9% | HOP-62 NSCLC 75.8% | NCI-H460 lung 80.2% | HOP-92 NSCLC 70.5% | NCI-H522 lung 76.2% | A549/ATCC NSCLC 83.2% | 786-0 renal 84.8% | COLO 205 colon 90.9%

O=C(/C=C/C12c3ccccc3C(c3ccccc31)C1C(=O)NC(=O)C12)c1ccc(Cl)cc1Cl (stereo not given)
inactive: NCI-H23 lung 32.9% | NCI-H226 lung 78.7% | NCI-H322M lung 41.4% | HOP-62 NSCLC 21% | HOP-92 NSCLC 37.6% | A549/ATCC NSCLC 37.4% | 786-0 renal 19.1%
active: NCI-H460 lung 8.61% | NCI-H522 lung 9.1% | COLO 205 colon -8.3%

O=C(Nc1cc(Cl)cc(Cl)c1)Oc1c(Cl)c(Cl)c(Cl)c(Cl)c1Cl
active: HOP-92 NSCLC -18.7%
inactive: NCI-H23 lung 57% | NCI-H226 lung 72.5% | NCI-H322M lung 99.2% | HOP-62 NSCLC 94.4% | NCI-H460 lung 72.6% | NCI-H522 lung 38.9% | A549/ATCC NSCLC 71.2% | 786-0 renal 81.1% | COLO 205 colon 80.7%

COc1ccc(/C=C(\C(=O)NCc2cccnc2)S(=O)(=O)c2ccccc2)cc1OC
inactive: NCI-H23 lung 37.1% | NCI-H226 lung 74.6% | NCI-H322M lung 41.3% | HOP-62 NSCLC 50.7% | NCI-H460 lung 14.7% | HOP-92 NSCLC 43.5% | A549/ATCC NSCLC 45.7% | 786-0 renal 20.8% | COLO 205 colon 30.2%
active: NCI-H522 lung -4.24%

COc1cc(C=Nc2oc(-c3ccccc3)c(-c3ccccc3)c2C#N)cc(CN2CCCC2)c1O
inactive: NCI-H23 lung 94.8% | NCI-H226 lung 93.7% | NCI-H322M lung 103% | HOP-62 NSCLC 94% | NCI-H460 lung 102% | HOP-92 NSCLC 85.6% | NCI-H522 lung 85.8% | A549/ATCC NSCLC 94.4% | 786-0 renal 99.3% | COLO 205 colon 114%

O=S(=O)(NCCNc1nccc(-c2c(-c3ccc(F)c(O)c3)nc3sccn23)n1)c1ccc(Cl)cc1
inactive: NCI-H23 lung 42.1% | NCI-H226 lung 24.2% | NCI-H322M lung 55.8% | HOP-62 NSCLC 60.2% | NCI-H460 lung 27% | HOP-92 NSCLC 45% | NCI-H522 lung 22.2% | A549/ATCC NSCLC 25.7% | 786-0 renal 38.3% | COLO 205 colon 17.6%

O=C1C=CC2(O)OC/C(=C\c3ccccc3)C(O)=C2C1=O (stereo not given)
active: HOP-62 NSCLC 5.5% | HOP-92 NSCLC -3.3% | NCI-H522 lung -73.1% | 786-0 renal -41.3%
inactive: NCI-H23 lung 36.1% | NCI-H226 lung 81% | NCI-H322M lung 72.2% | NCI-H460 lung 29.1% | A549/ATCC NSCLC 42.2% | COLO 205 colon 36.2%

c1ccc(Nc2nc3c(s2)CCc2c[nH]cc2-3)nc1
inactive: NCI-H23 lung 91.1% | NCI-H226 lung 74.7% | NCI-H322M lung 90.5% | HOP-62 NSCLC 92.7% | NCI-H460 lung 100% | HOP-92 NSCLC 88.9% | A549/ATCC NSCLC 91.6% | 786-0 renal 105% | COLO 205 colon 98.4%
active: NCI-H522 lung -49.9%

Clc1ccc(-c2cc(-c3ccccc3)nc(N3CCN(CCCNc4ccnc5cc(Cl)ccc45)CC3)n2)cc1
active: NCI-H460 lung -12.8% | NCI-H522 lung 9.55% | 786-0 renal -73.2% | COLO 205 colon -54.2%
inactive: NCI-H23 lung 69% | NCI-H226 lung 45.9% | NCI-H322M lung 28.2% | HOP-62 NSCLC 82.1% | HOP-92 NSCLC 26.6% | A549/ATCC NSCLC 43.6%

CCN(CC)C(=O)CC1=C(C)/C(=C/c2[nH]c(-c3ccc[nH]3)cc2OC)N=C1C
active: NCI-H460 lung 9.17% | HOP-92 NSCLC -14.8% | A549/ATCC NSCLC 4.73% | 786-0 renal -13.3%
inactive: NCI-H23 lung 34% | NCI-H226 lung 20% | NCI-H322M lung 37.1% | HOP-62 NSCLC 33.1% | NCI-H522 lung 10.1% | COLO 205 colon 15.9%

COc1ccc(Oc2ccc(/C=C/C(=O)c3cc4ccccc4oc3=O)cc2)cc1
inactive: NCI-H23 lung 81% | NCI-H226 lung 92.2% | NCI-H322M lung 84.5% | HOP-62 NSCLC 85.6% | NCI-H460 lung 102% | HOP-92 NSCLC 58.2% | NCI-H522 lung 65.1% | A549/ATCC NSCLC 95.2% | 786-0 renal 108% | COLO 205 colon 120%

— PubChem BioAssay (NCI)
